Data taken from the supplement of paper PMC10646978.
± gives the standard deviation.

How the values were obtained:
Conditions in all cases: modulator concentration 10 µM
[1] = test system: RAW-Dual (murine macrophage reporter line); assay: NF-kB reporter (SEAP) activity fold change vs agonist alone; higher = enhanced NF-kB activity
Method in brief: (§1)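 In 384-well plates holding 50 000 RAW-Dual murine macrophage reporter cells per well, compound at 10 μM final was pre-incubated for 1 hour at 37 °C, after which a PRR agonist was added overnight. Supernatant SEAP read with QUANTI-Blue at 620 nm absorbance reported NF-κB, and Lucia luciferase read with QUANTI-Luc luminescence reported IRF. Fold change values come from dividing each reporter signal by the mean of agonist-only control wells on the same plate, averaged over replicate plates with propagated errors.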

[2] = test system: RAW-Dual (murine macrophage reporter line); assay: IRF reporter (Lucia luciferase) activity fold change vs agonist alone; higher = enhanced IRF activity
Method in brief: as §1

[3] = test system: RAW-Dual (murine macrophage reporter line); assay: viability score (confluency relative to resting cells, overnight) (fraction); higher = more viable, active = viable (0.7 or more)
Method in brief: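 RAW-Dual macrophages in 384-well plates were treated overnight with compound at 10 μM final. IncuCyte imaging recorded confluency, and IncuCyte software built two confluency masks across every imaged well. The viability score expresses confluency relative to resting cells and was judged against a cutoff, which a compound met only if both masks exceeded 70% of resting cells.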

[4] = agonist: CpG ODN 1826 0.5 ug/mL

SMILES	NF-kB reporter [1, 4]	NF-kB reporter ([1]; agonist: LPS 0.1 ug/mL)	NF-kB reporter ([1]; agonist: MPLA […])	IRF reporter ([2]; agonist: 3'3'-cGAMP 10 ug/mL)	IRF reporter ([2]; agonist: LPS 0.1 ug/mL)	IRF reporter ([2]; agonist: MPLA […])	viability score [3]
Clc1ccc(C=NNc2cc(N3CCCC3)nc(N3CCCC3)n2)c(Cl)c1	0.988 ± 0.076	0.983 ± 0.081	0.987 ± 0.1	0.99 ± 0.062	1.21 ± 0.15	1.31 ± 0.25	1.04 (active)
Cc1ccc(S(=O)(=O)N=C(Nc2ccc([N+](=O)[O-])cc2)c2ccccc2)cc1	1.06 ± 0.075	1.13 ± 0.074	0.928 ± 0.06	0.958 ± 0.032	1.39 ± 0.32	1.22 ± 0.16	1 (active)
Cc1ccc(Sc2cc(Sc3ccc(C)cc3)c3noc4c3c2C(=O)c2ccccc2-4)cc1	0.971 ± 0.078	1.03 ± 0.075	0.957 ± 0.09	0.959 ± 0.052	1.28 ± 0.21	1.49 ± 0.38	1.01 (active)
CCN(CC)c1ccc(C=NNC(=O)c2ccccc2I)c(O)c1	1.35 ± 0.13	0.997 ± 0.069	1.26 ± 0.076	0.436 ± 0.036	1.08 ± 0.11	1.09 ± 0.13	0.926 (active)
CC1C(=O)N2CCCc3cc(S(=O)(=O)N4CCN(c5cccc(Cl)c5)CC4)cc1c32 (stereo not drawn)	0.755 ± 0.24	0.894 ± 0.073	0.971 ± 0.052	0.598 ± 0.044	1.2 ± 0.23	1.22 ± 0.37	0.996 (active)
CCOC(=O)C1=C(C)NC(=Cc2ccccc2[N+](=O)[O-])C1=O	1.66 ± 0.13	0.864 ± 0.2	0.872 ± 0.13	0.275 ± 0.024	0.0881 ± 0.019	0.064 ± 0.016	0.755 (active)
CN1CCC(=C2c3ccccc3CCn3c(C=O)cnc32)CC1	0.766 ± 0.11	1.24 ± 0.12	0.971 ± 0.1	0.875 ± 0.04	1.1 ± 0.14	0.943 ± 0.29	1 (active)
O=S(=O)(Cc1cccc(Cl)c1)N1C2CCC1CC(Oc1cccnc1)C2 (stereo not drawn)	1.07 ± 0.064	1.13 ± 0.1	1.08 ± 0.039	0.96 ± 0.064	1.12 ± 0.063	1.2 ± 0.12	1 (active)
COc1ccc(Cn2cc3c(-c4ccc(F)cc4)nnc-3c3cc(OC)c(OC)cc32)cc1	0.318 ± 0.026	1.17 ± 0.13	2.16 ± 0.1	1.79 ± 0.12	2.42 ± 0.18	3 ± 0.35	0.141 (inactive)
COc1ccc(CNC23CC4CC(CC(C4)C2)C3)cc1OC	0.937 ± 0.072	0.899 ± 0.13	0.891 ± 0.092	0.959 ± 0.03	1.1 ± 0.23	1.1 ± 0.17	1.01 (active)
CC(=O)Oc1c(C)cc2sc3ccccc3c(=O)c2c1C	1.06 ± 0.18	0.87 ± 0.077	0.927 ± 0.095	0.846 ± 0.032	1.25 ± 0.12	1.2 ± 0.12	0.998 (active)
Nc1nc(NC2CC2)c2ncn([C@H]3C=C[C@@H](CO)C3)c2n1 [Prestw-1512]	1.12 ± 0.18	1.18 ± 0.11	1.02 ± 0.087	0.935 ± 0.031	1.01 ± 0.21	1.12 ± 0.19	0.974 (active)
COc1ccc(S(=O)(=O)N(CC(=O)Nc2ccccc2F)c2ccc(C)cc2)cc1OC	0.984 ± 0.087	0.987 ± 0.057	0.933 ± 0.059	0.979 ± 0.024	1.54 ± 0.12	1.16 ± 0.26	1.01 (active)
N[C@@H](CSCCCO)C(=O)O	0.987 ± 0.073	1.01 ± 0.051	0.937 ± 0.033	0.922 ± 0.077	0.995 ± 0.047	0.971 ± 0.089	1 (active)
O=C1CSC(=S)N1N=Cc1ccc(O)c([N+](=O)[O-])c1	0.956 ± 0.091	1.1 ± 0.11	0.97 ± 0.084	1.04 ± 0.027	1.75 ± 0.36	1.1 ± 0.17	0.994 (active)
Cc1cccc(C(=O)N2CCCC(c3nnc(CC(C)(C)C)o3)C2)c1 (stereo not drawn)	0.877 ± 0.037	0.942 ± 0.16	1.35 ± 0.08	0.924 ± 0.043	1.33 ± 0.3	1.36 ± 0.47	0.944 (active)
Cc1ccc(CNC(=O)C(=O)NC2CCCCC2)cc1	1 ± 0.094	0.956 ± 0.11	0.963 ± 0.091	0.97 ± 0.025	1.46 ± 0.2	1.11 ± 0.21	1.01 (active)
C[C@H](N[C@@H](CCc1ccccc1)C(=O)O)C(=O)N1CCC[C@H]1C(=O)O.O.O	1.15 ± 0.086	1.09 ± 0.16	1.03 ± 0.073	1.17 ± 0.31	0.953 ± 0.057	0.906 ± 0.077	0.993 (active)
O=C(CCCCC(=O)NN=Cc1cccc(O)c1)NN=Cc1cccc(O)c1	1.05 ± 0.093	1.08 ± 0.081	0.935 ± 0.12	0.955 ± 0.032	1.41 ± 0.15	1.16 ± 0.17	1 (active)
COc1cc(C=NNc2ccc(C(=O)O)cc2)cc(Br)c1O	1.16 ± 0.13	0.97 ± 0.062	1.09 ± 0.1	0.198 ± 0.006	0.241 ± 0.061	0.223 ± 0.035	1 (active)
CN(CCO)c1ccc2nonc2c1[N+](=O)[O-]	1.39 ± 0.085	1.18 ± 0.11	1.33 ± 0.087	0.886 ± 0.034	1.28 ± 0.086	0.996 ± 0.088	1 (active)
NC(=O)c1ncn(C2OC(CO)C(O)C2O)c1O (stereo not drawn)	0.931 ± 0.076	0.895 ± 0.088	0.917 ± 0.1	1.04 ± 0.037	1.32 ± 0.16	1.46 ± 0.2	1.01 (active)
CC(Oc1cccc(Cl)c1)C(=O)Nc1nncs1 (stereo not drawn)	0.999 ± 0.082	0.972 ± 0.054	0.967 ± 0.058	0.947 ± 0.023	1.28 ± 0.18	1.05 ± 0.2	1.01 (active)
COc1ccc(N(CC(=O)N2CCc3ccccc3C2)S(C)(=O)=O)cc1Cl	1.18 ± 0.12	1.05 ± 0.077	0.987 ± 0.059	1.06 ± 0.033	1.52 ± 0.12	1.11 ± 0.13	1.01 (active)
